Assay results as given in PubChem BioAssay AID624346 (National Center for Advancing Translational Sciences (NCATS), 2012).
Inconclusive results are not listed. Active and inactive are the calls of the source.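 Rule for the calls: active = potency, the concentration giving half inhibition in the gel assay, of 75 µM or lower; inconclusive = potency above 75 µM yet under 100 µM; inactive = potency of 100 µM or weaker, or none.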

Target: Ubiquitin carboxyl-terminal hydrolase 1 (Homo sapiens) + WD repeat-containing protein 48 (Homo sapiens) (UniProt O94782+Q8TAF3)
Test: Inhibitors of USP1/UAF1: Hit Validation in USP1 Diubiquiting Gel Assay
Details: USP1/UAF1 K63 diubiquitin cleavage, SDS-PAGE gel
Source text: Deubiquitinating enzymes (DUBs) are a class of enzymes that can cleave isopeptide bond formed between the C-terminal carboxylate of ubiquitin and a lysine side-chain amino group on the target protein. Among them, ubiquitin specific proteases (USPs) constitute the largest DUB family. Human USPs are emerging as promising targets for pharmacological intervention because of their connection to a number of human diseases, including prostate, colon and breast cancer (1, 2), pediatric acute lymphoblastic leukemia (3), and familial cylindromatosis (4). The advantage of inhibiting USPs lies in the potential specificity of therapeutic intervention that can lead to better efficacy and reduce nonspecific side effects. In a collaboration between the University of Delaware and the NIH Chemical Genomics Center, a high-throughput screen assay was developed to screen for USP1/UAF1 inhibitors. This miniaturized assay has a fluorescent read-out and is used to screen the NIH Molecular Libraries Small Molecule Repository (MLSMR) in order to identify a small molecule that inhibits USP1. Follow-up assays have also been developed to further test the hits from the primary screen. This assay validates the hits identified from the primary screen using a USP1 diubiquiting gel assay. NIH Chemical Genomics Center [NCGC] NIH Molecular Libraries Probe Centers Network [MLPCN] MLPCN Grant: DA030552 Assay Submitter (PI): Zhihao Zhuang, University of Delaware 1. Priolo, C., et al. (2006) The isopeptidase USP2a protects human prostate cancer from apoptosis. Cancer Res 66, 8625-8632 2. Popov, N., et al. (2007) The ubiquitin-specific protease USP28 is required for MYC stability. Nat Cell Biol 9, 765-774 3. De Pitta, C., et al. (2005) A leukemia-enriched cDNA microarray platform identifies new transcripts with relevance to the biology of pediatric acute lymphoblastic leukemia. Haematologica 90, 890-898 4. Kovalenko, A., et al. (2003) The tumour suppressor CYLD negatively regulates NF-kappaB signalling by deubiquitination. Nature 424, 801-805
The inhibition assay contains 100 nM for USP1/UAF1, 2 microM K63 linked diubiquitin, and inhibitors at varied concentrations (0.08 microM - 114 microM). The reaction was allowed for 1 hour at 37 degrees C, and quenched by the addition of Laemmli sample buffer. The reaction product was separated on a 20% denaturing SDS-PAGE gel and stained with Coomassie Blue. The intensity of the individual diubiquitin and monoubiquitin band was quantified using Quantity One 4.3.1 (Biorad, Hercules, CA). The percentage of the conversion was determined and used to calculate the reaction rate. The rate was plotted against inhibitor concentrations and fitted to determine the IC50 values using GraphPad Prism (GraphPad Software, Inc. La Jolla, CA).

Chain of Ubiquitin carboxyl-terminal hydrolase 1 (Homo sapiens) + WD repeat-containing protein 48 (Homo sapiens) (O94782 whole entry, looked up): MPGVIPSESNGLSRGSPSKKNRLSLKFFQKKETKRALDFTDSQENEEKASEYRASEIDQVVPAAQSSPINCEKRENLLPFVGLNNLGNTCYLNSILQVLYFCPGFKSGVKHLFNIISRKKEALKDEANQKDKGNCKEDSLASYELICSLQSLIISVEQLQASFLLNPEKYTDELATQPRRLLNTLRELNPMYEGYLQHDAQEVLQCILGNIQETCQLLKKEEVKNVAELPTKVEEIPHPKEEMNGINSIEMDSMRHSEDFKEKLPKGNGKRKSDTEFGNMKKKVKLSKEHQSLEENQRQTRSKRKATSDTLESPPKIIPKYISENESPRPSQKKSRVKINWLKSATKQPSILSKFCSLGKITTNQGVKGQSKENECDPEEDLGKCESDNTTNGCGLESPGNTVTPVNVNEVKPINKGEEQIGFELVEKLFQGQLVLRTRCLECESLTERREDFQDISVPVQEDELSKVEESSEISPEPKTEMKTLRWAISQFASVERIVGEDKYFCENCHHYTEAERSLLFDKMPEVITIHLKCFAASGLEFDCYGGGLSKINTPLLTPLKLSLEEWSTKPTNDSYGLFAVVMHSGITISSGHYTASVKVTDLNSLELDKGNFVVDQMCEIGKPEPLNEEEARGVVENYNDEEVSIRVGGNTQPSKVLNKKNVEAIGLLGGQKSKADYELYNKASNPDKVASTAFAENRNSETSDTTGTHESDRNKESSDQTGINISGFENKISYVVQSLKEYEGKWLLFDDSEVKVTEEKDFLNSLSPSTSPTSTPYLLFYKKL
Chain of Ubiquitin carboxyl-terminal hydrolase 1 (Homo sapiens) + WD repeat-containing protein 48 (Homo sapiens) (Q8TAF3 whole entry, looked up): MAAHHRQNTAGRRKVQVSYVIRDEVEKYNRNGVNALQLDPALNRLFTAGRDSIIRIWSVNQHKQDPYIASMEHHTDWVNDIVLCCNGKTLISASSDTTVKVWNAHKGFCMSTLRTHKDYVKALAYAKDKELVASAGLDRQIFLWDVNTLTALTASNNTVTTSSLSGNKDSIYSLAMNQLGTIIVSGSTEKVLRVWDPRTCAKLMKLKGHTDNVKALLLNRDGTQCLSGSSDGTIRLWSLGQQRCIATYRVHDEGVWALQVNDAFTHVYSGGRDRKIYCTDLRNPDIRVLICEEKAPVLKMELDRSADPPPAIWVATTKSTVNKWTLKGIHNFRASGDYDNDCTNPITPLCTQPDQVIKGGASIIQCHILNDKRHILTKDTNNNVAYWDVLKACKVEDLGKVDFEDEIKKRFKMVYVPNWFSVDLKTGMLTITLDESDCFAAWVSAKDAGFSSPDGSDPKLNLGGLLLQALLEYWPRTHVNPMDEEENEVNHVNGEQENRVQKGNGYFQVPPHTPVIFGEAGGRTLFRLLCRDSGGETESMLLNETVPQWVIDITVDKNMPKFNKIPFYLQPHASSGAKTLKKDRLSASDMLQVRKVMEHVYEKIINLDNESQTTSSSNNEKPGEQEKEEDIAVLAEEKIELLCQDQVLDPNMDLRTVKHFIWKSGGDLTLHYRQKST

| Structure (SMILES) | Potency | outcome |
| --- | --- | --- |
| c1ccc2c(Nc3ccncc3)nc(-c3ccc4c(c3)OCO4)nc2c1 | 28.6 µM (active) | – |
| Cc1ccccc1-c1nc(NCc2cccs2)c2ccccc2n1 | 6 µM (active) | – |
| N#Cc1cccc(-c2ccc3ncnc(NCc4ccccc4)c3c2)c1 | 26.6 µM (active) | – |
| COc1cccc(-c2nccc(NCc3cccc(C)c3)n2)c1 | 13 µM (active) | – |
| FC(F)(F)c1ccccc1-c1nc(NCc2cccnc2)c2ccccc2n1 | – | inactive |
| COc1ccccc1-c1nc(NCc2ccccc2)c2ccccc2n1 | 6.4 µM (active) | – |
| COc1ccccc1-c1cc(NCc2ccccc2)ncn1 | 10.9 µM (active) | – |
| Clc1ccccc1-c1nccc(NCc2ccccc2)n1 | 20 µM (active) | – |
| Cc1ccccc1-c1nc(NCc2cccnc2)c2ccccc2n1 | – | inactive |
| COc1ccc(CNc2ccnc(-c3ccccc3C(F)(F)F)n2)c(OC)c1 | 4.5 µM (active) | – |
| COc1ccccc1-c1nc(NCc2cccs2)c2ccccc2n1 | 21.3 µM (active) | – |
| Cc1cccc(CNc2cc(-c3ccccc3C)ncn2)c1 | 26.3 µM (active) | – |
| COc1ccccc1CNc1nc(-c2ccc(N(C)C)cc2)nc2ccccc12 | 10 µM (active) | – |
| Fc1ccc(Nc2nc(-c3cccnc3)nc3ccccc23)cc1 | – | inactive |
| FC(F)(F)c1ccccc1-c1nccc(NCc2cccs2)n1 | – | inactive |
| Cc1cccc(CNc2ccnc(-c3ccccc3Cl)n2)c1 | – | inactive |
| FC(F)(F)c1ccccc1-c1nc(NCc2cccs2)c2ccccc2n1 | 3.3 µM (active) | – |
| COc1ccc(CNc2nc(-c3ccccc3OC)nc3ccccc23)c(OC)c1 | 14.5 µM (active) | – |
| FC(F)(F)c1ccccc1-c1nccc(NCc2ccccc2)n1 | 9.6 µM (active) | – |
| Cc1cccc(CNc2ccnc(-c3ccccc3C(F)(F)F)n2)c1 | 3 µM (active) | – |
| COc1ccccc1-c1nccc(NCc2ccccc2)n1 | 16.9 µM (active) | – |
| Cc1noc(C)c1-c1nc(NCc2cccs2)c2ccccc2n1 | 5 µM (active) | – |
| COc1ccccc1-c1nccc(NCc2cccc(C)c2)n1 | 18.8 µM (active) | – |
| COc1ccccc1CNc1ccnc(-c2ccccc2C(F)(F)F)n1 | 4.2 µM (active) | – |
